MazEF act: activators of E. coli MazEF toxin-antitoxin RNase; P0AE70; FAM/BHQ RNA-DNA oligo cleavage fluorescence, 5 h; activation, % at 20 µM; hit rate 0.32% among 350,000; AID 504720; in the data active = activation above about 50%
Bead autofluor: counter-screen for toxin protease inhibitors: compound fluorescence. compound autofluorescence counterscreen, microsphere flow cytometry; active compounds read high. fluorescence intensity (no concentration beside the values). hit rate 3.1% among 360,000; in the data active = fluorescence intensity above about 16000; inconclusive = no clear call, values can overlap the other calls
BoNT-A LC inh2: BoNT A light chain protease inhibition; multiplex microsphere protease substrate cleavage, flow cytometry; hit rate 0.17% among 360,000; inhibition, % at 10 µM; note: plate controls were buffer without enzyme for full effect and enzyme alone for no effect
Anthrax LF prot: inhibitors of Bacillus anthracis lethal factor protease; P15917; multiplex microsphere protease cleavage assay, LF; inhibition, % at 10 µM; hit rate 0.12% among 360,000; AID 588501; note: plate controls were buffer without enzyme for full effect and enzyme alone for no effect
Target sequence (P15917 whole entry, looked up): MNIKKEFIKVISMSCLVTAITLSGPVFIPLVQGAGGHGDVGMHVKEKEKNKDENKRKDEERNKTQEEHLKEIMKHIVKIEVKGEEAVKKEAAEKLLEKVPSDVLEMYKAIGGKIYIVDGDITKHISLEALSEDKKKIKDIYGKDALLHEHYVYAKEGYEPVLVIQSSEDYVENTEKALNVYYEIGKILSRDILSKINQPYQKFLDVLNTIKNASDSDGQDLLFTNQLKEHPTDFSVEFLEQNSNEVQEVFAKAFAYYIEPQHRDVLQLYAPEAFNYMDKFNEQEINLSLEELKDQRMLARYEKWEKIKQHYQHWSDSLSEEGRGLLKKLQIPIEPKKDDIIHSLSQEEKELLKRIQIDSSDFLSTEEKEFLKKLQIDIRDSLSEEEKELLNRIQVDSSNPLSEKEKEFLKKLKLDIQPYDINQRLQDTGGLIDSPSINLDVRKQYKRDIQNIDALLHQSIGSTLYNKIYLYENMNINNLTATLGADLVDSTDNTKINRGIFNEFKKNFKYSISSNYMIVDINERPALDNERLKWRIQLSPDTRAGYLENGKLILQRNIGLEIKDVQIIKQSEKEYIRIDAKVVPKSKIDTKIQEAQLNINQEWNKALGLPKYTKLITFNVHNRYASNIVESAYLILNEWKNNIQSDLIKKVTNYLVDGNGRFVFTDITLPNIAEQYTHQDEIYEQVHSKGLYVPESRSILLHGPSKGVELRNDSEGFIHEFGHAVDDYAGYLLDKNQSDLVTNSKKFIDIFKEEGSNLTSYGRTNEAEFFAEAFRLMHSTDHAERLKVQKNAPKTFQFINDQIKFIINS
BoNT-F LC inh: BoNT F light chain protease inhibition; Multiplex microsphere protease cleavage assay, flow cytometry; inhibition, % at 10 µM; hit rate 0.22% among 360,000; in the data active = inhibition above about 35%, passing the limit was not always enough; inconclusive = no clear call, values can overlap the other calls; note: plate controls were buffer without enzyme for full effect and enzyme alone for no effect
Numbers without * were called inactive; ? = inconclusive; · = no result given. Rows were chosen to be rich in hits. Some 3.6% of all compounds tested hit in one or more screens of this group. Cut-off read from the data, not from the text of the source, unless noted: active = inhibition above about 30%; inconclusive = no clear call, values can overlap the other calls; inactive = below that.

SMILES	MazEF act	Bead autofluor	BoNT-A LC inh2	Anthrax LF prot	BoNT-F LC inh
CCN(Cc1ccccc1)C(=O)Cn1c(=O)n(CC(=O)NCc2ccco2)c(=O)c2sccc21	-9.4	21886*	0.4	-9.4	0.6
Cc1cc(S(=O)(=O)NCC(=O)O)ccc1F	3.0	4698	0.3	-2.9	-10.1
O=C(CCCCCn1c(=S)[nH]c2ccc(N3CCOCC3)cc2c1=O)NCc1ccc(Cl)cc1	-0.2	3773	0.6	-2.8	-2.2
O=C(OCCN1C(=O)c2cccc3c(N4CCOCC4)ccc(c23)C1=O)c1ccc(Cl)cc1	-831.0	3644	34.4*	11.6	11.8
FC(F)Oc1ccccc1NC(=S)NCc1ccco1	-3.4	23284*	-0.1	-1.1	-2.9
CCCCCOC(=O)NC1CCS(=O)(=O)C1 (stereo not given)	-3.9	4414	-0.4	-9.3	-0.4
COCCCN1C(=O)c2ccccc2C1C(=O)NC1CCCCCC1 (stereo not given)	-2.1	22972*	2.2	1.4	1.3
Cc1ccc(S(=O)(=O)CC(C)(O)C(=O)Nc2cccc(C(F)(F)F)c2)cc1 (stereo not given)	6.4	7746	0.8	0.5	5.8
Cc1cc(C)cc(-n2nc(C)cc2N)c1	6.4	16680*	?	-0.4	-0.2
COc1ccc2cc([C@H](C)C(=O)N(C)Cc3ccccc3N3CCCC3)ccc2c1	-22.7	21814*	-9.6	-18.0	-1.0
O=C(OCc1nc2ccccc2[nH]1)C12CC3CC(CC(C3)C1)C2	2.8	17109*	-3.5	-4.8	-11.1
CCN1/C(=C/c2ccc3cc(C)ccc3[n+]2CC)Sc2cc(C)ccc21	74.9*	7083	54.7*	-41.2	-63.0
O=C1CCCCC(=O)N(c2ccccc2)c2ccccc21	-5.9	16379*	0.9	1.2	0.7
CC1(C)N(OCc2ccccc2)C(=O)C(=O)N(OCc2ccccc2)C1(C)C	0.3	20720*	?	-12.7	7.7
c1ccc(Cc2nnc3sc(-c4cccs4)nn23)cc1	0.3	7931	0.9	3.4	7.4
O=C(CSc1nc2sc3c(c2c(=O)n1-c1ccccc1)CCCC3)NCc1ccco1	-28.9	4174	-0.6	-13.2	-5.3
Cc1c(C(=O)Nc2nnc(C(F)(F)F)s2)oc2ccccc12	-8.7	23455*	-3.5	0.7	-1.5
CC(C)c1ccc(/C=N/NC(=O)CC(=O)NC2CCCCC2)cc1	-1.6	2146	-0.6	-3.4	-4.5
O=C(NCc1ccccn1)c1ccccc1Cl	1.3	23233*	?	-2.7	0.3
O=C(NCc1ccccn1)c1cccc([N+](=O)[O-])c1	-7.9	24684*	-1.8	1.5	-2.9
Brc1cccc(-c2nnc3sc(CN4CCC5(CC4)OCCO5)cn23)c1	-1.6	24422*	-3.5	-6.5	-3.2
CC12CN(C(=O)c3ccc(Cl)cc3)C3(C#N)CC1CCC23C (stereo not given)	-3.7	22214*	?	-0.7	-11.7
Cc1c(C(=O)NCc2ccc3c(c2)OCO3)sc2nc(-c3ccccc3)cn12	20.2	5793	0.2	-11.6	-17.2
Cc1ccc(-n2nc3c([n+]2[O-])CCc2c-3no[n+]2[O-])cc1	-1.3	21683*	-2.4	0.6	-2.0
Cc1ccc(F)c(S(=O)(=O)NC(=O)C2(C)CCN2C(=O)Cc2ccccc2)c1 (stereo not given)	·	5017	-1.3	2.2	-5.2
SMILES	MazEF act	Bead autofluor	BoNT-A LC inh2	Anthrax LF prot	BoNT-F LC inh
CCOC1=C2[C@H](c3cccs3)N(S(=O)(=O)c3ccc(C)cc3)C[C@H]2n2c(=O)n(-c3ccccc3)c(=O)n2C1	·	4300	-0.2	-8.1	7.6
CNC(=O)CSc1nnnn1-c1cc(C)ccc1C	-1.4	4333	-0.7	5.1	-16.1
Cc1ccccc1Cn1nnc2c1C(=O)c1ccccc1C2=O	11.9	?	0.5	1.3	-4.7
COC(=O)c1ccccc1NC(=O)N1CCN(C/C=C/c2ccccc2)CC1	-3.4	20603*	0.4	-1.7	-2.0
O=C(CSc1ncn[nH]1)Nc1c(F)cc(F)cc1Br	-1.4	23998*	?	-1.3	-2.3
Nc1cc(=O)[nH]c(SCC(=O)Nc2ccc3c(c2)CCC3)n1	7.6	4265	-0.8	1.5	1.3
CNC(=O)C12CCC(C)(c3nc4cc(C)c(C)cc4nc31)C2(C)C (stereo not given)	10.7	23268*	1.6	2.1	-0.1
CC(C)OC(=O)c1nn2c(C(F)(F)F)cc(-c3ccc(Br)o3)nc2c1Br	350.7*	20340*	8.6	0.8	9.7
Cc1ccccc1-c1cnc(C(O)c2ccc(Cl)cc2C)[nH]1 (stereo not given)	·	3913	-0.1	2.3	-5.2
CCOC(=O)c1c(NC(=O)CCN2C(=O)c3ccccc3C2=O)sc(C(=O)OC(C)C)c1C	-8.1	17126*	?	-4.4	-3.3
Cn1nc(N)c2c(-c3ccc(Cl)cc3)c(C#N)c(N)nc21	6.5	9853	1.1	-4.9	2.4
Cc1cn([C@H]2C[C@H](O)[C@@H](CCC(=O)NCCCc3ccccc3)O2)c(=O)[nH]c1=O	·	6232	-1.5	-2.5	-12.2
Cc1ccc(C(=O)NCc2ccccn2)c(Cl)c1	6.8	3688	-0.5	-3.4	-0.7
O=C(CSCc1ccc(F)cc1)N1CCOCC1	1.8	20026*	6.8	-11.8	7.6
CC1(C)CC(=O)C(C=NCCN2CCN(C(=O)Cc3ccccc3)CC2)=C(O)C1	2.0	12206	-1.9	-3.5	-16.8
Cn1cccc1/C=N/NC(=O)Cc1cccs1	0.4	3872	-0.7	43.0*	?
Cc1nnc(NC(=O)c2sc3nc(-c4cccs4)cc(C(F)(F)F)c3c2N)s1	-27.5	14974	10.0	10.9	25.7
O=C(NCCN1C(=O)S/C(=C\c2ccc(Cl)cc2Cl)C1=O)C1=COCCO1	3.8	5174	-5.2	-3.7	?
COc1cc(C2NC(=O)NC(C)=C2C(=O)OC(C)(C)C)ccc1OCC(N)=O (stereo not given)	-1.9	21970*	?	2.1	-7.8
CCNC(=O)COc1cccc2ccccc12	3.8	21317*	-1.2	-0.8	-0.3
COC(=O)c1c(NC(=O)C(=O)N2CCCC2)sc2c1CC(C)(C)OC2	3.3	5168	1.9	-2.5	1.8
CCc1cc(-c2n[nH]c(=S)n2-c2cccc(C)c2)cs1	-4.2	18843*	10.9	-8.8	10.8
CCc1cccc(C)c1NC(=S)NCc1ccc2c(c1)cc(C)n2C	8.1	1803	56.7*	-101.1	-141.0
CC(=O)c1cccc(CN2CCCC(N3CCN(c4ccccc4F)CC3)C2)c1 (stereo not given)	1.6	3715	1.9	-3.8	?
CCOC(=O)c1[nH]c(C)c(C(=O)N(C)C)c1C	12.0	10788	0.5	-3.0	-0.8
COc1cc(CNCCNC(=O)c2nonc2N)ccc1OCc1ccc(Cl)nc1	5.2	2271	0.3	-1.5	-8.6
C/C(=N/NC(=O)CNS(=O)(=O)c1ccccc1)c1ccc(Br)cc1	9.4	3569	0.0	-11.9	0.3
CCc1ccccc1NC(=O)Cn1nnc(-c2cccnc2)n1	13.3	22832*	0.4	-0.6	1.6
CCCCCC(=O)N1C[C@H](O)[C@@H](n2cc(COC(=O)c3ccccc3)nn2)C[C@@H]1c1ccc(OC)cc1	-0.3	3493	0.0	-2.4	1.9
O=C(O)CSc1nnc(-c2ccc(Cl)cc2Cl)n1Cc1ccccc1	-3.6	6052	-0.5	-3.5	4.6

Screening data from PubChem BioAssay.
